Bioassay records: PubChem BioAssay, Buhrlage Lab, Dana-Farber Cancer Institute and Novartis Institutes for BioMedical Research (Cambridge, Mass)
USP28 inh: human USP28 deubiquitinase inhibition | purified USP28, Ub-rhodamine cleavage fluorescence, 30 min | 47,000 tested, 3% active | Q96RU2 | inhibition, % at 25 µM
USP17 block: blocks human USP17 ubiquitin-rhodamine cleavage. A8MUK1. purified USP17, Ub-rhodamine cleavage fluorescence, 3 h. inhibition, % at 50 µM. 47,000 tested, 6.5% active. AID 1645855
USP30 block: inhibitors of human USP30 deubiquitinase; purified USP30, Ub-rhodamine cleavage fluorescence; 47,000 tested, 5.3% active; Q70CQ3; inhibition, % at 25 µM
OTUD3 inh: blocks human OTUD3 ubiquitin-rhodamine cleavage. Q5T2D3. 47,000 tested, 0.7% active. purified OTUD3, Ub-rhodamine fluorescence, 2 h. inhibition, % at 25 µM. AID 1645858
Target sequence (Q5T2D3 whole entry, looked up): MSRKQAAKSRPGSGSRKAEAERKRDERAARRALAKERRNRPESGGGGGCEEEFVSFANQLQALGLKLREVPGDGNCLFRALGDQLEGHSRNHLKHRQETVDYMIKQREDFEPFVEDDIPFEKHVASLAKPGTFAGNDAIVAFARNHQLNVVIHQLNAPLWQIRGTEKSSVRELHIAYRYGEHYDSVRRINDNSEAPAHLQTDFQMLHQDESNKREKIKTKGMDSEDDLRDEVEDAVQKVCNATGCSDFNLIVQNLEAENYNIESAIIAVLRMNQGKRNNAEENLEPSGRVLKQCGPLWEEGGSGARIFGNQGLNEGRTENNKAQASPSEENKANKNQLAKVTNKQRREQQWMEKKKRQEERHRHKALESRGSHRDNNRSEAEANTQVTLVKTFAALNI
Numbers without * were called inactive; i = inactive; . = not tested or not shown. Rows were chosen to be rich in hits. Some 11% of all compounds tested hit in one or more screens of this group. Rule as the data show it: active = inhibition above about 30%; inactive = the rest.

SMILES	USP28 inh	USP17 block	USP30 block	OTUD3 inh
C[C@@H]1C(=O)OC[C@H]2C(C(=O)O)=C[C@@H]3CC(C)(C)C[C@]312	0	-18	-33	-1
Cc1cc(C)n(C(C)CC(=O)Nc2ccc(-c3nc4ccccc4[nH]3)cc2)n1 (configuration not stated)	-15	-29	-15	-18
COc1ccc(-c2[nH]c3[nH]c(=O)[nH]c(=O)c3c2C2C(=O)Nc3ccccc32)cc1 (configuration not stated)	6	5	0	-1
COc1ccc(CNC(=O)CN2C(=O)c3cccc4cccc2c34)cc1	22	46*	-15	-28
COc1cc(OCC(=O)NC(C)C)cc2c1C(=O)O[C@@H](C)CCCC(=O)CCCCC2	7	4	13	11
COc1ccc(Cn2c(=O)sc3ccccc3c2=O)cc1	44*	10	25	12
CN(C)C1CCN(Cc2ccc(N3CCN(C(=O)c4ccc5snnc5c4)CC3)nc2)CC1	-19	-19	-51	-3
CCc1[nH]c(=O)cc2cc(OC)c(OC)cc12	97*	94*	82*	92*
O=C1NC(=O)/C(=C/c2ccc(OC(=O)c3ccc(Cl)cc3Cl)cc2)N1	31*	38*	62*	21
CCOC(=O)N1CCc2c(sc(NC(=O)c3ccc(S(C)(=O)=O)cc3)c2C(N)=O)C1	0	4	-28	-2
CSc1nc(C)c2c(n1)N(c1ccc(C(C)C)cc1)CC2	3	41*	13	7
COc1ccc(NC(C)C(=O)N2CC(=O)Nc3ccccc32)cc1 (configuration not stated)	3	14	13	3
OC(/C=C/c1c[nH]c2ccccc12)C(F)(F)F (configuration not stated)	-20	-12	-63	-22
CN(Cc1cccnc1Oc1ccccc1)S(=O)(=O)C1CC1	5	10	17	6
NC(=O)c1ccc(N2CCN(c3ccccc3O)CC2)c([N+](=O)[O-])c1	12	32*	-10	4
CCOC(=O)N1CCN(S(=O)(=O)c2ccc(C(=O)Nc3ccc(OCC)cc3)cc2)CC1	5	3	28	2
COc1ccc(Cl)cc1Nc1cc(C)c2ccccc2n1	4	11	16	7
O=C(NC1CCN(Cc2ccccc2)CC1)c1ccc(Cn2c(=O)c3ccccc3n(Cc3ccccc3F)c2=O)cc1	13	16	34*	10
COc1ccc(C)cc1NC(=O)C1CC(=O)Nc2nc(SCc3ccccc3)nn21 (configuration not stated)	6	53*	-6	8
CC(=O)Nc1ccc(S(=O)(=O)N2CCC(CN3CCCCC3)CC2)cc1	-2	-14	16	-6
CCCCN1Cc2sc(NC(=O)Nc3ccccc3F)nc2C1=O	0	33*	1	5
O=C(NCc1ccc2c(c1)OCO2)c1ccc(C2SCC(=O)N2Cc2ccco2)cc1 (configuration not stated)	22	56*	5	19
CC1=C(C)C(c2c(-c3ccc(C)cc3)[nH]c3ccccc23)N(C(C)(C)C)C1=O (configuration not stated)	12	94*	10	4
Cc1cc(C(=O)CSc2nc3ccccc3[nH]2)c(C)n1Cc1ccco1	25	50*	-50	3
O=C(Nc1nc(C(=O)N2CCc3ccccc32)co1)c1cnccn1	10	-13	6	13
SMILES	USP28 inh	USP17 block	USP30 block	OTUD3 inh
CCn1cc2c(n1)c(=O)n(Cc1ccccc1)c(=O)n2CC(=O)Nc1ccc(C)cc1C	16	36*	33*	9
CCOC(=O)c1nc(Nc2ccc(OC)c(Cl)c2)c2ccccc2n1	17	74*	49*	11
Cc1cc(NC(=O)/C=C/c2ccccc2)c2ccccc2n1	-11	-23	-53	-17
Cc1ccc(NC(=O)Cn2cccc2-c2nnc(C3CC3)o2)c(C)c1	-13	1	34*	3
N#Cc1c(-c2ccc(Cl)cc2)ccn2nc(-c3ccco3)nc12	-191	-8	i	-136
CCCCc1nc2sc3c(SCC(=O)Nc4ccc(C)cc4)ncnc3c2c2c1CCC2	6	0	-3	2
CCn1c(SC)nnc1-c1nn(C)c2c1CN(C(=O)C1CCCC1)CC2	-1	-4	8	1
CN1C(=O)c2cc(NC(=O)c3ccccc3)ccc2Oc2ccccc21	41*	13	7	6
Cc1cnc(NC(=O)Cn2cnc3ccccc3c2=O)s1	-7	40*	-2	-4
CC(Oc1ccccc1)C(=O)Nc1nnc(-c2ccc3c(c2)OCO3)s1 (configuration not stated)	1	8	23	9
O=C(Nc1ccc(Cl)cc1)N1C[C@H]2C[C@H]3[C@](C1)(CN(Cc1ccncc1)S3(=O)=O)O2	7	-13	9	9
